# Reference: PubChem BioAssay (Tox21)
# Several values for one entry are separate records, joined by “and”; a condition that tells them apart may be missing. Equal entries are not always repeated. A number with no mark means an inactive call. Activity calls are given as the source filed them. Calls come from the whole dose curve; as a rule, active = well fitted curve in the direction sought with a large enough effect in the repeat runs; inconclusive = weak or mixed curves; inactive = flat fitted curve, though single readings scatter.
# Assay: qHTS assay to test for compound auto fluorescence at 590 nm (red) in HepG2 cells (AID 720674)
# Conditions: HepG2 autofluorescence, red 540/590 nm, 1 h; series mostly up to 91.3 µM; fluorescence, relative to Rose Bengal: at the top concentration
# Description: U.S. Tox21 Program National Center for Advancing Translational Sciences [NCATS] NIH Chemical Genomics Center [NCGC] U.S. Environmental Protection Agency [EPA] National Institutes of Environmental Health Sciences [NIEHS] National Toxicology Program [NTP] U.S. Food and Drug Administration [FDA] Tox21 Assay Overview: Compound auto fluorescence often interferes with screening of the compound library against various biological targets and signaling pathways. Some of these compounds may have fluorophoric properties. Such properties may interfere with the assay outputs resulting in false positives and/or negatives. To decrease such complications and ensure the compound activities are relevant in terms of biological response, the Tox21 10K compound library was screened for auto fluorescence. From the fluorophores used as reporter signals in our screening assays, the auto fluorescence equivalencies of compounds against three fluorophores have been evaluated: Triamterene, Fluorescein and Rose Bengal sodium for blue, green and red fluorescence, respectively. The fluorescence intensities were measured using Excitation/Emission wavelengths at 405/460nm, 485/535nm and 540/590nm for blue, green and red labels, respectively. This assay includes the red fluorescence data.
# Tox21 Assay Protocol Summary: 2,000 HepG2 cells in 5 uL of culture medium (MEM containing 10% FBS) per well were dispensed into black wall/clear bottom 1536-well plates using a Multidrop Combi Dispenser (ThermoFisher Scientific, Waltham, MA). The assay plates were incubated overnight at 37 C to allow cell attachment to the well bottom, followed by the transfer of 23 nL compound or DMSO vehicle by a pintool work station (Kalypsys , San Diego, CA). After the assay plates were incubated for 1 hr at 37 C and 5% CO2, fluorescence intensities in the assay plates were measured by an Envision (PerkinElmer, Shelton, CT) plate reader using three labels for measuring blue, green and red fluorescence at […] 460, 535 and 590 nm respectively.
# % is set by controls: 0 for no effect and ±100 for the full control effect; potency is the fitted concentration of half-maximal effect.
SMILES,"fluorescence, relative to Rose Bengal",Potency
CC(C)(C)c1cc(/C=C2\SC(=N)NC2=O)cc(C(C)(C)C)c1O,-0.219%,–
CCN(CC)c1ccc(N)cc1,2.43% [at 95.7 µM],–
C=C1C(C)(C)[C@@]2(Cl)C(Cl)[C@]1(Cl)C(Cl)(Cl)C2(Cl)Cl (stereo not given in full),-0.0872%,–
C=CC(=O)OCCOCC(CC)(COCCOC(=O)C=C)COCCOC(=O)C=C,-0.179% [at 95.7 µM],–
COc1cc(C=C2CCC/C(=C\c3ccc(O)c(OC)c3)C2=O)ccc1O,0.115% [at 46 µM],–
CCN(CC)CCOC(=O)C1(C2CCCCC2)CCCCC1,0.197% [at 46 µM],–
CCNc1nc(NC(C)CC)nc(OC)n1 (stereo not given),0.0837%,–
COC(=O)NCCC[Si](OC)(OC)OC,0.114%,–
CC(NCCC(c1ccccc1)c1ccccc1)c1ccccc1 (stereo not given),-0.627% [at 46 µM],–
CC1=C(/C=C/C(C)=C/C=C/C(C)=C\C=O)C(C)(C)CCC1,-0.309%,–
CC(=O)Nc1ccc(O)cc1,–,inactive
S=P(N1CC1)(N1CC1)N1CC1,–,inactive
CN(C)c1ccc(N=Nc2ccccc2C(=O)O)cc1,-0.0067%,–
COC(=O)[C@]1(C)CCC[C@@]2(C)[C@H]1CC=C1C=C(C(C)C)CC[C@@H]12,-0.121%,–
ClC/C=C\CCl,-0.0489% [at 95.7 µM],–
CCCCCCOc1ccc(O)cc1,-0.041%,–
Clc1ccc(C(c2ccccc2Cl)C(Cl)Cl)cc1 (stereo not given),–,inactive
CCCCCCOc1cc(C)c(O)c(C)c1C,-0.452% [at 95.7 µM],–
CCc1ccc(O)c(C(C)(C)C)c1,0.007%,–
COc1ccccc1OCCNCC(O)COc1cccc2[nH]c3ccccc3c12 (stereo not given),-0.0407% [at 46 µM],–

SMILES,"fluorescence, relative to Rose Bengal",Potency
C[C@@H]1CC[C@H]2C(C)(C)[C@H]3C[C@@]12CC[C@@]3(C)O,-0.0313%,–
CC(O)C#CC(C)O (stereo not given),-0.0604%,–
O=C(O)CCCCCCC(=O)O,0.203%,–
Nc1cc(Cl)c([N+](=O)[O-])cc1O,0.0852%,–
O=S(=O)(O)CCCN1CCOCC1,-0.304%,–
O=Nc1ccc(NO)cc1,0.0772% [at 95.7 µM],–
Cc1cccc(C)c1NC(=O)CN1CCN(CCCC(c2ccc(F)cc2)c2ccc(F)cc2)CC1,-0.479% [at 18.6 µM],–
C1CC(COCC2CO2)CCC1COCC1CO1 (stereo not given),-0.318%,–
C=C[C@](C)(O)CC[C@@H]1[C@@]2(C)CCCC(C)(C)[C@@H]2CC[C@@]1(C)O,-0.0045%,–
Cc1cc(Nc2ccc(O)cc2)ccc1N,0.722%,–
CCCCCCCCCCCCN(CCO)CCO,0.12%,–
NCCCC(O)(P(=O)(O)O)P(=O)(O)O,-0.0236% [at 46 µM],–
CC1=C(/C=C/C(C)=C/C=C/C(C)=C/C(=O)Nc2ccc(O)cc2)C(C)(C)CCC1,–,inactive
CC(CN(C)C)CN1c2ccccc2CCc2ccccc21 (stereo not given),0.485% [at 18.6 µM],–
CN1CCN(C2Cc3ccccc3Sc3ccc(Cl)cc32)CC1 (stereo not given),0.0033% [at 46 µM],–
CCN=c1cc2oc3cc(NCC)c(C)cc3c(-c3ccccc3C(=O)OCC)c-2cc1C,–,3.55 µM (active) and 3.98 µM (active)
CC(C)c1ccc(O)c(C(C)C)c1,-0.762%,–
C(=C/c1ccccc1)/c1ccccc1,-0.0269% [at 95.7 µM],–
COc1cc(C(=O)NS(=O)(=O)c2ccccc2C)ccc1Cc1cn(C)c2ccc(NC(=O)OC3CCCC3)cc12,0.101% [at 46 µM],–
CNC(=O)c1cc(Oc2ccc(NC(=O)Nc3ccc(Cl)c(C(F)(F)F)c3)cc2)ccn1,0.133% [at 46 µM],–
